IL1B secr inh: inhibitors of inflammasome signaling (IL-1 beta secretion). THP-1 LPS/ATP IL-1B secretion, AlphaLISA, 16 h; hits give low values. activity change, % at 57.5 µM. 360,000 compounds, 4.7% hits; in the data active means activity change below about -50%; inconclusive means mostly about -30% to -49%; further: on the % scale 0 is the no-effect control and ±100 the full control effect
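THP-1 cells pretreated 1 hr with compounds (up to 57.5 uM final), then stimulated with LPS (250 ng/mL final) plus ATP (1.25 mM final); secreted IL-1B measured by AlphaLISA after 16 hr, decreased signal indicating inhibition.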
MCF10A rereplic: inducers of DNA re-replication in MCF 10A breast cells. MCF 10A DNA re-replication, Hoechst nuclear intensity, 48 h. Potency, µM (highest dose often 46.1 µM), inactives show at the highest dose activity, positive = re-replication, usual class: activators. 350,000 compounds, 2.9% hits. AID 624296; further: potency means the concentration at half of the fitted maximal effect; % of control where 0% means no effect; nearly all actives have a fitted effect of over 50% in size
KB-3-1 cytotox: kills parental KB-3-1 adenocarcinoma cells; KB-3-1 viability, CellTiter-Glo ATP luminescence, 72 h; Potency, µM (titrated, usually from 46.1 µM), hits mostly cytotoxic; 400,000 compounds, 1.4% hits; AID 1347075; further: potency means the concentration at half of the fitted maximal effect; on the % scale 0 is the no-effect control and ±100 the full control effect; nearly all actives have a fitted effect of over 60% in size
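Multi-concentration cytotoxicity screen in KB-3-1 cells grown in DMEM lacking phenol red with 10% FBS. After 72 h at 37 °C with compound, ATP-dependent luminescence was recorded.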
KB-V1 cytotox: kills drug-selected multidrug resistant KB-V1 cells | KB-V1 MDR cells viability, CellTiter-Glo, 72 h | Potency, µM (doses to about 46.1 µM), actives largely listed as cytotoxic | 400,000 compounds, 3.4% hits; further: potency means the concentration at half of the fitted maximal effect; on the % scale 0 is the no-effect control and ±100 the full control effect; nearly all actives have a fitted effect of over 60% in size
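KB-V1, DMEM (no phenol red) + 10% FBS; cpd pin-transferred, titration series; 72 h, 37 degrees C; CellTiter-Glo, luminescence. Data normalized, curve-fit.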
SW480 rereplic: DNA re-replication induction in SW480 cells; SW480 DNA re-replication, Hoechst DNA content imaging, 48 h; Potency, µM (titrated, usually from 46.1 µM), for the others: at the top dose re-replication activation, most hits filed as activators; 340,000 compounds, 1.8% hits; AID 624297; further: potency means the concentration at half of the fitted maximal effect; % of control where 0% means no effect; nearly all actives have a fitted effect of over 55% in size
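SW480 cells exposed to compounds for 48 hr at 37 C, 5% CO2, then Hoechst-stained 40 min. Nuclear DNA content imaged by fluorescence scanning (405 nm excitation, 500-530 nm emission); re-replication scored as increased high-intensity nuclei.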
* = called active by the depositor; [ ] = remark or other dose. Shown are actives, neighbours in structure and some others; about 9.9% of the full set was active somewhere. Unless noted, the call rests on the fitted dose curve; in most records, active means well fitted curve in the direction sought with a large enough effect; inconclusive means small, poorly fitted or top-dose-only effect, or another doubt; inactive means no such curve, though single readings can be large; an effect the other way counts as inactive or inconclusive.

Screening O=C1NC(=O)N(Cc2ccccc2Cl)C(=O)/C1=C/c1cccs1 returned IL1B secr inh inconclusive, MCF10A rereplic inconclusive, KB-3-1 cytotox inactive, KB-V1 cytotox inactive and SW480 rereplic inconclusive.
Screening O=c1[nH]c2ccccc2n1C1CCN(C(c2cccs2)c2nnnn2Cc2ccccc2)CC1 (stereo not given) returned IL1B secr inh inconclusive, KB-3-1 cytotox inconclusive and KB-V1 cytotox 15µM*.
CCc1ccc(N2C(=O)NC(=O)/C(=C\c3cccn3CCOc3ccc(C(C)C)cc3)C2=O)cc1 was read as IL1B secr inh -22, MCF10A rereplic 7.3µM*, KB-3-1 cytotox inconclusive, KB-V1 cytotox inconclusive and SW480 rereplic inconclusive.
`CCOC(=O)C1(CCc2ccccc2)CCN(Cc2cccc3c2OCO3)CC1` gave IL1B secr inh -85*, MCF10A rereplic 8%, KB-3-1 cytotox inconclusive, KB-V1 cytotox inactive and SW480 rereplic inconclusive.
For O=C(c1ccc2c(c1)ncn2C1CCCCC1)N1CCC2(CC1)OCCO2 the results were IL1B secr inh 45, MCF10A rereplic 13µM*, KB-3-1 cytotox inconclusive, KB-V1 cytotox 9.2µM* and SW480 rereplic 12µM*.
Screening COCCOC(=O)c1c(N)n(Cc2ccc(OC)cc2)c2nc3ccccc3nc12 returned IL1B secr inh -26, MCF10A rereplic 5%, KB-3-1 cytotox inactive, KB-V1 cytotox inactive and SW480 rereplic 20%.
`NCc1cccnc1` gave MCF10A rereplic 7% and SW480 rereplic -6%.
Cc1cc(OCC(=O)O)c2c3c(c(=O)oc2c1)CCCC3 was read as IL1B secr inh 18, MCF10A rereplic -5%, KB-3-1 cytotox inactive, KB-V1 cytotox inactive and SW480 rereplic 4%.
Screening O=C1C(=O)c2ccccc2-c2ccccc21 returned IL1B secr inh -108*, MCF10A rereplic inconclusive, KB-3-1 cytotox 5.2µM*, KB-V1 cytotox 4.1µM* and SW480 rereplic inconclusive.
`CCOC(=O)[C@]12Cc3cc(OC)ccc3[C@H]1N(CC(=O)OC)C(=O)c1cc(OC)ccc12` gave IL1B secr inh -57*, KB-3-1 cytotox 4.6µM* and KB-V1 cytotox inconclusive.
For Cc1[nH]c2ccccc2c1CCNCc1cccnc1 the results were IL1B secr inh -5, MCF10A rereplic -4%, KB-3-1 cytotox inactive, KB-V1 cytotox inactive and SW480 rereplic 5%.
For COc1cccc(CCNCc2ccc(SC)cc2)c1 the results were IL1B secr inh -65*, MCF10A rereplic -2%, KB-3-1 cytotox inactive, KB-V1 cytotox inactive and SW480 rereplic 22%.
For COc1cc2c(c(OC)c1OC)-c1ccc(O)c(=O)cc1C(NC(C)=O)CC2 (stereo not given) the results were IL1B secr inh 66, MCF10A rereplic inconclusive, KB-3-1 cytotox 0.0082µM*, KB-V1 cytotox inconclusive and SW480 rereplic inconclusive.
Screening ClCCN(CCCl)c1ccc(/C=C/c2sc3ccccc3[n+]2CCCCI)cc1 returned KB-3-1 cytotox inconclusive and KB-V1 cytotox inactive.
`Cc1ccc(Cl)cc1NC(=O)N(Cc1ccc2c(c1)OCO2)C1CCN(Cc2ccccc2)CC1` gave KB-3-1 cytotox inactive and KB-V1 cytotox inconclusive.
Screening CSc1ccccc1NC(=O)CN(C)CC(=O)c1[nH]c(C)c(C(C)=O)c1C returned IL1B secr inh 18, MCF10A rereplic inconclusive, KB-3-1 cytotox inactive, KB-V1 cytotox inconclusive and SW480 rereplic 15%.
For O=c1[nH]c(=O)n(CCc2ccccc2)c(O)c1C=NC1CC1 the results were IL1B secr inh 12, MCF10A rereplic 3%, KB-3-1 cytotox inactive, KB-V1 cytotox inactive and SW480 rereplic -7%.
`C=C(C=O)C[C@@H]1C[C@H](O)C2OC3C[C@]4(C)OC5/C=C\CC6OC7C(CC=CCC6OC5CCCC4OC3CC2O1)OC1CC2OC3CC(=O)OC3C[C@@H](C)C[C@@]2(C)OC1C[C@@H]7C` (stereo not given in full) gave IL1B secr inh -102*, MCF10A rereplic 0.73µM*, KB-3-1 cytotox 4.6µM*, KB-V1 cytotox 8.2µM* and SW480 rereplic 36%[9.22 µM].
For CN1CCN(c2cc(N3CCCCCC3)c(F)cc2[N+](=O)[O-])CC1 the results were IL1B secr inh -56*, MCF10A rereplic 7%, KB-3-1 cytotox inactive, KB-V1 cytotox inconclusive and SW480 rereplic inconclusive.
`CC(C)CN1CCN(Cc2ccc(F)cc2Cl)CC1CCO` (stereo not given) gave IL1B secr inh 27, MCF10A rereplic 3%, KB-3-1 cytotox inactive, KB-V1 cytotox inactive and SW480 rereplic -16%.
`COc1ccc2cc1Oc1ccc(cc1)C[C@H]1c3cc(c(OC)cc3CCN1C)Oc1c(OC)c(OC)cc3c1[C@@H](C2)N(C)CC3` gave IL1B secr inh inconclusive, MCF10A rereplic -13%, KB-3-1 cytotox inactive, KB-V1 cytotox inactive and SW480 rereplic inconclusive.
For CCOc1ccccc1CN1CCCC(C(=O)c2cc(F)ccc2F)C1 (stereo not given) the results were IL1B secr inh -15, MCF10A rereplic 0%, KB-3-1 cytotox inactive, KB-V1 cytotox inactive and SW480 rereplic -4%.
`COc1ccc(C2=NCC(=O)N(CC(=O)NCc3ccco3)c3sc4c(c32)CCCC4)cc1OC` gave IL1B secr inh -56*, MCF10A rereplic -8%, KB-3-1 cytotox inactive, KB-V1 cytotox inactive and SW480 rereplic -1%.
CC1=C2C(=O)C3C(CC=C4CC(O)CCC43C)C2CCC12OC1CC(C)CNC1C2C (stereo not given) was read as IL1B secr inh 18, MCF10A rereplic -2%, KB-3-1 cytotox inactive, KB-V1 cytotox inactive and SW480 rereplic 0%.
Screening CCCC[C@@H](C)C[C@@H](C)C(=O)N(C)[C@@H](CC(C)C)C(=O)N[C@H](C(=O)N(C)[C@H](C(=O)N1C[C@@H](O)C[C@H]1C(=O)N1C(=O)C=C[C@@H]1C)C(C)C)C(C)OC(C)=O (stereo not given in full) returned IL1B secr inh -113*, MCF10A rereplic inconclusive, KB-3-1 cytotox inactive, KB-V1 cytotox inactive and SW480 rereplic -15%.
COc1cc2c(c(OC)c1OC)-c1ccc(OC)c(=O)cc1C(NC(C)=O)CC2 (stereo not given) was read as IL1B secr inh 164, MCF10A rereplic inconclusive, KB-3-1 cytotox 0.0073µM*, KB-V1 cytotox inactive and SW480 rereplic inconclusive.
Screening COC(=O)C1=C(c2ccc(S(C)(=O)=O)cc2)C[C@@H]2CC[C@H]1N2C(=O)NCc1ccc(C(F)(F)F)cc1 returned IL1B secr inh 7, MCF10A rereplic -5%, KB-3-1 cytotox inactive, KB-V1 cytotox inactive and SW480 rereplic inconclusive.
Screening CC(C)(O)C1C2OC(=O)C1[C@]1(O)C[C@H]3O[C@]34C(=O)O[C@H]2[C@]14C (stereo not given in full) (tested in a mixture with another compound) returned MCF10A rereplic 4% and SW480 rereplic -1%.
Screening COCCCn1c(N)c(C(=O)OCCOC)c2nc3ccccc3nc21 returned IL1B secr inh -19, MCF10A rereplic -7%, KB-3-1 cytotox inactive, KB-V1 cytotox inactive and SW480 rereplic inconclusive.
`Cc1cc(C(=O)OCC(=O)Nc2ccc(F)cc2)c(C)n1C1CC1` gave IL1B secr inh -6, MCF10A rereplic 2%, KB-3-1 cytotox inactive, KB-V1 cytotox 23µM* and SW480 rereplic 0%.
